According to PubChem BioAssay (NCI):
The panel holds about 79,000 compounds, 15% with a hit somewhere; the sample as a whole holds those more often. Values without a mark were called inactive. Activity calls are given as the source filed them. Cut-off read from the data, not from the text of the source: active = growth inhibition above about 70%; inactive = the rest.

Test: NCI Yeast Anticancer Drug Screen. Data for the rad50EPP+ strain (AID 151);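 note: 0% = growth of vehicle-treated control cultures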
Conditions: S. cerevisiae rad50 mutant strain, at 3.7 µM, stronger effect = higher value
Method in brief: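 Genetically defined yeast (rad50EPP+, DNA damage repair alteration) is grown with compound, and inhibition of growth is expressed relative to vehicle-treated controls.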

Row | Compound | growth inhibition
1 | CCOP(=O)(OCC)C(Cc1ccccc1)N=C(c1ccccc1)c1ccccc1 (stereo not drawn) | 12%
2 | CCc1ncnc2cc(OCC3CO3)c(OC)cc12 (stereo not drawn) | 31%
3 | CCOC(=O)[C@H]1Nc2ccccc2C2c3ccccc3CC21 (stereo partly drawn) | 0%
4 | O=CNc1ccc2c(c1)C(=O)c1ccccc1-2 | 12%
5 | CCOc1ccc2c(c1)c(CC(=O)O)cn2C | 27%
6 | OC1CSCCCSCCSCCCSC1 | -52%
7 | N#Cc1c(N)[nH]c2ccc(Sc3ccccc3)cc12 | 6%
8 | Cc1ccc(-c2ccc(Nc3c4ccccc4nc4ccccc34)cc2)cn1 | 44%
9 | c1ccc2c(c1)NC(NC1Nc3ccccc3N1)N2 | 23%
10 | OC(COc1cccc2ccccc12)CN1CCOCC1 (stereo not drawn) | -6%
11 | CCC/C(Cl)=N\OC(=O)Nc1ccc(Br)cc1 | 31%
12 | COc1ccc(/C=C2\SC(=S)N(/C=C/c3nc4ccccc4[nH]c3=O)C2=O)cc1OC | 3%
13 | O=C(NNc1ccnc2cc(Cl)ccc12)/C(=C\c1ccccc1Cl)NC(=O)c1ccccc1 | 55%
14 | CSC1=NNC(SC)=NN1 | -9%
15 | Cc1c(C2=C(Br)C(=O)N(C)C2=O)c(=O)n(C)c(=O)n1C | -2%
16 | NCCNc1ccc(NCCN)c2c1C(=O)c1c(O)ccc(O)c1C2=O | 62%
17 | Cn1c(=O)c(-c2ccccc2)c(N=[N+]=[N-])c2ccccc21 | 6%
18 | CCCCCCCCCCCCCCCCCCOCC(O)COP(=O)(O)OCC1OC(n2cc(F)c(=O)[nH]c2=O)CC1O (stereo not drawn) | 38%
19 | CCS(=O)(=O)c1ccc(/C=C/C=N/NC(=S)NCC(C)C)cc1 | 5%
20 | CCC(=O)Oc1c(Cl)cc(Cl)c2ccccc12 | 4%

Row | Compound | growth inhibition
21 | COc1cc2c3c(cccc3c1)C(=O)N(CCN(C)C)C2=O | 1%
22 | CN(C)c1ccc(C(C#N)=C(C#N)C#N)cc1 | 3%
23 | O=C(CCCN1CCC2(CC1)CC(=O)N(N1CCCCCC1)C2=O)c1ccc(F)cc1 | -2%
24 | O=C1C2C(C(=O)N1c1ccc(OCc3ccccc3)cc1)C1c3ccccc3C2C2CCCCN21 (stereo not drawn) | 4%
25 | CCN(CC)CCC(=O)c1ccc(Oc2ccc(F)cc2)cc1 | -30%
26 | O=Nc1c(NO)ccc2nn(-c3ccccc3)nc12 | 33%
27 | CC(=O)SCCC[Si](C)(C)CCCSC(C)=O | 2%
28 | O=C(O)C1CCCCC1c1c2ccc(=O)c(O)c-2oc2c(O)c(O)ccc12 (stereo not drawn) | 0%
29 | Cc1ccc(NN(NC(=O)OC(C)C)C(=O)OC(C)C)cc1 | 13%
30 | O=C1c2ccccc2C(=O)c2cc(CBr)ccc21 | 56%
31 | Cc1c(C(Cc2ccccc2N(C)C(=O)/C=C\C(=O)O)c2c[nH]c3ccccc23)c2ccccc2n1C (stereo not drawn) | -4%
32 | CC(C)/C(Cl)=N\OC(=O)Nc1ccc(F)cc1 | 11%
33 | O=C1OC(=O)C2CCCC3CCCC1C32 (stereo not drawn) | 54%
34 | CCOC(=O)C(NC(=O)c1ccccc1)(N1CCN(c2cc3c(cc2F)c(=O)c(C(=O)O)cn3C2CC2)CC1)C(F)(F)F (stereo not drawn) | 0%
35 | COc1ccc(NC(=S)N/N=C(\c2ccccc2)c2ccccn2)cc1 | 4%
36 | C=CCC1=C(C)C(OC(=O)/C=C/c2ccccc2)CC1=O (stereo not drawn) | 0%
37 | NNc1c(F)c(F)cc(F)c1F | -1%
38 | COP(=O)(OC)/C(=C\C1=CN(C(c2ccccc2)(c2ccccc2)c2ccccc2)CN1)NC=O | 10%
39 | COC(=O)c1cc(-c2ccc(C)cc2)[nH]c(=O)c1C#N | -4%

Same assay, conditions: S. cerevisiae rad50 mutant strain, at 11.0 µM, stronger effect = higher value

Row | Compound | growth inhibition
40 | CCOP(=O)(OCC)C(Cc1ccccc1)N=C(c1ccccc1)c1ccccc1 (stereo not drawn) | 44%
41 | CCc1ncnc2cc(OCC3CO3)c(OC)cc12 (stereo not drawn) | 31%
42 | CCOC(=O)[C@H]1Nc2ccccc2C2c3ccccc3CC21 (stereo partly drawn) | 14%
43 | O=CNc1ccc2c(c1)C(=O)c1ccccc1-2 | 26%
44 | CCOc1ccc2c(c1)c(CC(=O)O)cn2C | 71% (active)
45 | OC1CSCCCSCCSCCCSC1 | -49%
46 | N#Cc1c(N)[nH]c2ccc(Sc3ccccc3)cc12 | 19%
47 | Cc1ccc(-c2ccc(Nc3c4ccccc4nc4ccccc34)cc2)cn1 | 85% (active)
48 | c1ccc2c(c1)NC(NC1Nc3ccccc3N1)N2 | 34%
49 | OC(COc1cccc2ccccc12)CN1CCOCC1 (stereo not drawn) | -9%
50 | CCC/C(Cl)=N\OC(=O)Nc1ccc(Br)cc1 | 56%
51 | COc1ccc(/C=C2\SC(=S)N(/C=C/c3nc4ccccc4[nH]c3=O)C2=O)cc1OC | 21%
52 | O=C(NNc1ccnc2cc(Cl)ccc12)/C(=C\c1ccccc1Cl)NC(=O)c1ccccc1 | 91% (active)
53 | CSC1=NNC(SC)=NN1 | 0%
54 | Cc1c(C2=C(Br)C(=O)N(C)C2=O)c(=O)n(C)c(=O)n1C | -2%
55 | NCCNc1ccc(NCCN)c2c1C(=O)c1c(O)ccc(O)c1C2=O | 82% (active)
56 | Cn1c(=O)c(-c2ccccc2)c(N=[N+]=[N-])c2ccccc21 | 10%
57 | CCCCCCCCCCCCCCCCCCOCC(O)COP(=O)(O)OCC1OC(n2cc(F)c(=O)[nH]c2=O)CC1O (stereo not drawn) | 70% (active)
58 | CCS(=O)(=O)c1ccc(/C=C/C=N/NC(=S)NCC(C)C)cc1 | 5%
59 | CCC(=O)Oc1c(Cl)cc(Cl)c2ccccc12 | 10%

Row | Compound | growth inhibition
60 | COc1cc2c3c(cccc3c1)C(=O)N(CCN(C)C)C2=O | 8%
61 | CN(C)c1ccc(C(C#N)=C(C#N)C#N)cc1 | 7%
62 | O=C(CCCN1CCC2(CC1)CC(=O)N(N1CCCCCC1)C2=O)c1ccc(F)cc1 | -1%
63 | O=C1C2C(C(=O)N1c1ccc(OCc3ccccc3)cc1)C1c3ccccc3C2C2CCCCN21 (stereo not drawn) | 0%
64 | CCN(CC)CCC(=O)c1ccc(Oc2ccc(F)cc2)cc1 | 9%
65 | O=Nc1c(NO)ccc2nn(-c3ccccc3)nc12 | 51%
66 | CC(=O)SCCC[Si](C)(C)CCCSC(C)=O | 12%
67 | O=C(O)C1CCCCC1c1c2ccc(=O)c(O)c-2oc2c(O)c(O)ccc12 (stereo not drawn) | -24%
68 | Cc1ccc(NN(NC(=O)OC(C)C)C(=O)OC(C)C)cc1 | 25%
69 | O=C1c2ccccc2C(=O)c2cc(CBr)ccc21 | 73% (active)
70 | Cc1c(C(Cc2ccccc2N(C)C(=O)/C=C\C(=O)O)c2c[nH]c3ccccc23)c2ccccc2n1C (stereo not drawn) | -6%
71 | CC(C)/C(Cl)=N\OC(=O)Nc1ccc(F)cc1 | 24%
72 | O=C1OC(=O)C2CCCC3CCCC1C32 (stereo not drawn) | 75% (active)
73 | CCOC(=O)C(NC(=O)c1ccccc1)(N1CCN(c2cc3c(cc2F)c(=O)c(C(=O)O)cn3C2CC2)CC1)C(F)(F)F (stereo not drawn) | 1%
74 | COc1ccc(NC(=S)N/N=C(\c2ccccc2)c2ccccn2)cc1 | 5%
75 | C=CCC1=C(C)C(OC(=O)/C=C/c2ccccc2)CC1=O (stereo not drawn) | 6%
76 | NNc1c(F)c(F)cc(F)c1F | 21%
77 | COP(=O)(OC)/C(=C\C1=CN(C(c2ccccc2)(c2ccccc2)c2ccccc2)CN1)NC=O | 73% (active)
78 | COC(=O)c1cc(-c2ccc(C)cc2)[nH]c(=O)c1C#N | -5%
